Screening data deposited in PubChem by National Center for Advancing Translational Sciences (NCATS).
JMJD2A Tudor: inhibitors of human JMJD2A Tudor domain | Potency, µM (titrated, usually from 114 µM), for inactives: at the top dose activity change, negative = inhibition, hits mostly inhibitors | 4.4% of 390,000 active | AlphaScreen JMJD2A-Tudor / H3K4me3 peptide binding | AID 504339; also: % is scaled to controls: 0 for no effect and ±100 for the full control effect; nearly all actives have a fitted effect of over 50% in size
BAZ2B block: BAZ2B (human) inhibition | Q9UIF8 | AlphaScreen BAZ2B-H3K14Ac peptide displacement | Potency, µM (highest dose often 114 µM), for inactives: at the highest dose activity change, negative = inhibition, most hits filed as inhibitors | 4.4% of 360,000 active; also: % is scaled to controls: 0 for no effect and ±100 for the full control effect; nearly all actives have a fitted effect of over 60% in size
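AlphaScreen luminescence quantifies BAZ2B engagement of H3K14Ac peptide; the protein and biotinylated peptide are both at 50 nM final, buffer PBS pH 7.4 with 0.01% Tween-20, all steps at room temperature.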
G9a block: blocks human histone lysine methyltransferase G9a. G9a H3K9 monomethylation, AlphaScreen, 2 h. Potency, µM (titrated, usually from 102 µM), without a hit: top-dose activity, negative = inhibition, usual class: inhibitors. 8.8% of 350,000 active. AID 504332; also: % is scaled to controls: 0 for no effect and ±100 for the full control effect; nearly all actives have a fitted effect of over 75% in size
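Using a bead-based AlphaScreen, monomethylated H3K9 product from 2 h room-temperature reactions (G9a 20 nM, peptide 500 nM, SAM 20 uM) was detected with 0.5 ug/mL rabbit anti-H3K9me1 antibody.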
HP1b chromo inh: inhibitors of HP1-beta chromodomain binding to methylated histone tails | AID 540317 | Potency, µM (titrated, usually from 114 µM), without a hit: at the highest dose activity change, negative = inhibition, hits mostly inhibitors | 0.56% of 390,000 active | AlphaScreen HP1-beta / biotin-H3K9me3 peptide binding; also: nearly all actives have a fitted effect of over 70% in size
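Compound inhibition of the preformed complex between 50 nM HP1-beta and 50 nM biotinylated H3K9me3 peptide was read by AlphaScreen. Buffer was PBS pH 7.4 with 0.01% Tween-20. Incubations ran 30 min at room temperature, with 10 ug/mL donor/acceptor beads.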
Sfp inh: Sfp phosphopantetheinyl transferase inhibition | Q9F4F7 | Biochemical Sfp PPTase activity, qHTS | Potency, µM, inactives show largest response in the series, negative = inhibition, usual class: inhibitors | 3.5% of 310,000 active | AID 1490;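 also: the enzyme is Sfp with the accession as filed and its product quenches rhodamine fluorescence; 0% = enzyme reaction without inhibitor and -100% = no enzyme wells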
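Sfp 15 nM + cpd, 15 min RT; start w/ rhodamine-CoA 5 uM, BHQ-2-YbbR 12.5 uM (final); 50 mM Hepes pH 7.6, 10 mM MgCl2, 0.01% NP-40, 0.01% BSA; read 525/598 nm at 0 and 30 min.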
* marks the source's active call; other numbers are inactive results; u = inconclusive; x = no result shown; [ ] = remark or other dose. Shown are actives, neighbours in structure and some others; about 12% of the full set was active somewhere. Calls follow the shape of the dose curve; as a rule, active = well fitted curve in the direction sought with a large enough effect; inconclusive = small, poorly fitted or top-dose-only effect, or another doubt; inactive = no such curve, though single readings can be large; an effect the other way counts as inactive or inconclusive. Potency is read from the fitted curve at half-maximal effect.

SMILES	JMJD2A Tudor	BAZ2B block	G9a block	HP1b chromo inh	Sfp inh
N[C@H](CP(=O)(O)O)C(=O)O	x	x	x	x	-8.0%
CC1C(=O)OC2C(O)C34C5OC(=O)[C@@]3(OC3OC(=O)[C@H](O)[C@]34C(C(C)(C)C)C5O)[C@]12O (stereo partly drawn)	x	x	-10.5%[2.33 µM]	x	4.4%
Clc1ccc2c(c1)CCc1cccnc1C2=C1CCNCC1	x	u	-1.2%[59 µM]	x	-20.7%
ClC1=CCC2CN(CCN3CCCCC3)CC2C1 (stereo not drawn)	-7.6%	5.0%	79.4µM*	23.0%	18.7%
O=C(c1ccc(F)cc1)N1CCC2(CC1)OCCO2	-11.2%	-5.6%	x	13.7%	5.4%
c1ccc(CN2CCNCC2)nc1	44.7µM*	70.8µM*	35.5µM*	9.8%	-4.6%
O=C1C(Cl)=CC(=Nc2ccc(O)cc2)C=C1Cl	44.7µM*	31.6µM*	u	14.1µM*	u
CC(C)C1(C)N=C(c2ncccc2C(=O)O)NC1=O (stereo not drawn)	22.4µM*	28.2µM*	31.6µM*	-3.4%	-27.6%
C[S@@](=O)CCCCN=C=S	x	x	x	x	-7.8%
CC(Cc1ccccc1)NC(N)=O (stereo not drawn)	1.4%	7.0%	u	28.1%	15.1%
O=C(NC1CCCCCC1)c1ccc[nH]c1=S	5.01µM*	-4.2%	2.51µM*	u	u
CC[C@H]1CN(C)C[C@@]2(C(=O)OC)Cc3c([nH]c4ccccc34)C(=O)C[C@@H]12	-7.5%	x	x	27.1%	x
CNC(CC(C)C)C(=O)NC1C(=O)NC(CC(N)=O)C(=O)NC2C(=O)NC3C(=O)NC(C(=O)NC(C(=O)O)c4cc(O)cc(O)c4-c4cc3ccc4O)C(O)c3ccc(c(Cl)c3)Oc3cc2cc(c3OC2OC(CO)C(O)C(O)C2OC2C[C@](C)(N)C(O)C(C)O2)Oc2ccc(cc2Cl)C1O (stereo partly drawn)	-2.8%	12.2%	8.6%[12.7 µM]	62.2%	x
C[C@]12CCC3C(CC[C@H]4CC(O)CC[C@]34C)C1CC/C2=N/NC(=O)c1ccncc1 (stereo partly drawn)	-3.8%	-0.4%	21.3%	78.9%	25.2%
C=CCN1C(=O)NC(=O)/C(=C\c2ccc(-c3ccccc3[N+](=O)[O-])o2)C1=O	u	79.4µM*	22.4µM*	5.3%	25.1µM*
Cc1cc(C)cc(N2C(=O)NC(=O)/C(=C\c3cccn3-c3ccc(Cl)cc3)C2=O)c1	-8.7%	-3.8%	-24.0%[59 µM]	16.3%	-1.5%
CCOC(=O)N1CC(C)N(/[N+]([O-])=N/Oc2ccc([N+](=O)[O-])cc2[N+](=O)[O-])CC1C (stereo not drawn)	89.1µM*	x	x	-12.0%	-6.6%
O=C(CCn1c(=O)oc2ccccc21)N1CCN(C(c2ccccc2)c2ccccc2)CC1	-23.3%	-4.0%	u	26.3%	6.1%
Cc1cccc(OCC(=O)N2CCN(Cc3ccc([N+](=O)[O-])cc3)CC2)c1	10µM*	-1.0%	0.2%	u	11.6%
CCCc1cc(N2CCN(c3ccc(OC)cc3)CC2)n2cnnc2n1	-25.5%	u	u	14.7%	x
CCOc1ccc(-n2c(O)c(N=Nc3c(C)n(C)n(-c4ccccc4)c3=O)c(=O)[nH]c2=O)cc1	25.1µM*	14.1µM*	-42.2%	30.5%	44.7µM*
O=C1NC(=O)N(c2ccccc2)C(=O)/C1=C/c1ccc(Sc2ccccc2)o1	56.2µM*	50.1µM*	10µM*	-0.4%	22.4µM*
Cc1ccc2cc3c(ccc4ccccc43)c3c2c1CC3	x	x	u	x	50.1µM*
COc1ccc(CC2NC[C@H](O)[C@H]2OC(C)=O)cc1 (stereo partly drawn)	x	x	-10.0%[2.33 µM]	x	10.2%
COc1ccc(CNCC(=O)N2CCC3(CC2)OCCO3)cc1	12.6µM*	35.5µM*	22.4µM*	u	-11.6%
CSCC[C@H](NC(=O)[C@H](Cc1ccccc1)NC(=O)CNC(=O)CNC(=O)[C@@H](N)Cc1ccc(O)cc1)C(=O)O	x	x	45.0%[59 µM]	x	2.0%
CCCCCCC(=O)O[C@H]1CC[C@H]2[C@@H]3CCC4CC(=O)C=C(C)[C@]4(C)[C@H]3CC[C@]12C (stereo partly drawn)	x	x	5.8%[12.7 µM]	x	-27.4%
C=CCOC(Cn1ccnc1)c1ccc(Cl)cc1Cl (stereo not drawn)	-27.0%	-36.7%	-6.4%[12.7 µM]	5.1%	7.8%
CCC(=O)CCCCC[C@@H]1NC(=O)[C@H]2CCCCN2C(=O)[C@H]([C@@H](C)CC)NC(=O)[C@H](Cc2cn(OC)c3ccccc23)NC1=O	x	x	x	x	-17.2%
